This passage reports Potency, outcome and max activation results from PubChem BioAssay (Tox21).

Unmarked numbers belong to inactive results. Records with an inconclusive call do not appear. Calls of active or inactive are those of the source. Unless noted, calls come from the whole dose curve; as a rule, active = well fitted curve in the direction sought with a large enough effect in the repeat runs; inconclusive = weak or mixed curves; inactive = no such curve, though single readings can be large; an effect the other way counts as inactive or inconclusive.

The nature of assay [1]: qHTS assay to identify small molecule agonists of the estrogen receptor alpha (ER-alpha) signaling pathway in the presence of an antagonist - cell viability counter screen (AID 1259386).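 Note: series mostly up to about 92 µM; cells exposed to compounds for 22 h at 37 °C before the viability read; % is set by controls: 0 for no effect and ±100 for the full control effect; nearly all actives have a fitted effect of over 30% in size.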 In outline:
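Cytotoxicity was measured in parallel with the ERE-luciferase agonist screen, in the same wells. The cells were VM7Luc4E2, which endogenously express ER-alpha, and treatment was with compounds plus 10.0nM ICI-182,780 for 22hr.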
Background: Quantitative high-throughput screening tests each substance at several concentrations.

The target of assay [2] is Progesterone receptor (Homo sapiens) (UniProt P06401). The assay is described as follows: qHTS assay to identify small molecule agonists of the progesterone receptor (PR) signaling pathway (AID 1346784; calls by dose curve; note: % is set by controls: 0 for no effect and ±100 for the full control effect; nearly all actives have a fitted effect of over 30% in size). Summed up: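 PR-UAS-bla HEK 293T cells (beta-lactamase reporter under UAS) in 2% charcoal-stripped FBS, dosed with 23 nL compound after 6 hr, incubated 16hr at 37C. LiveBLAzer B/G FRET substrate added, fluorescence read after 2 hours.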
Progesterone receptor (Homo sapiens), sequence (P06401 whole entry, looked up): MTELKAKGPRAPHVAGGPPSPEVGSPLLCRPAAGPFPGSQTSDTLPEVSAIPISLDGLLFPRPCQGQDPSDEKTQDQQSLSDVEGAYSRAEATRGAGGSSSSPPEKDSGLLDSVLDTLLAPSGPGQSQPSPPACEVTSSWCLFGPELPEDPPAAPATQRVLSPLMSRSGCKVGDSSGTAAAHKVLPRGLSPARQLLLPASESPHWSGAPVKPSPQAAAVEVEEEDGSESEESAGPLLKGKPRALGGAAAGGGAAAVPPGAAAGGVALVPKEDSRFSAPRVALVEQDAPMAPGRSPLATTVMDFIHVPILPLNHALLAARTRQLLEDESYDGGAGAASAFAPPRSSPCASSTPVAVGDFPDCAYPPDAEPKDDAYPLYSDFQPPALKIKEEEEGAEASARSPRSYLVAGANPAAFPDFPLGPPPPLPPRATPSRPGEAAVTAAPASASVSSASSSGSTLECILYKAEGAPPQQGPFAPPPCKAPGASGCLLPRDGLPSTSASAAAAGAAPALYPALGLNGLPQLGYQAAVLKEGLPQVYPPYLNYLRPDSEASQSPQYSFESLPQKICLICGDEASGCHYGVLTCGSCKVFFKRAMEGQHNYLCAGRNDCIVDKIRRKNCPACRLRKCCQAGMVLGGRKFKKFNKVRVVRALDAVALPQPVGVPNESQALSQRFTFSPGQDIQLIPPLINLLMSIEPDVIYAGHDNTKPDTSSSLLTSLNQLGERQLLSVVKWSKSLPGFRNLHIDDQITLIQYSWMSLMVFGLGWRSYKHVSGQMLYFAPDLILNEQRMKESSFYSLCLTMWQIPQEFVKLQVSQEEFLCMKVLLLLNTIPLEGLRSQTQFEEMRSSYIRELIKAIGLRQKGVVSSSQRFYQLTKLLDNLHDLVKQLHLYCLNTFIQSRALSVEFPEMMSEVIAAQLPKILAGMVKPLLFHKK

The target is the same in assay [3]. The assay is described as follows: qHTS assay to identify small molecule antagonists of the progesterone receptor (PR) signaling pathway (AID 1346795; active = well fitted inhibition curve with a large enough effect in the signal ratio in the repeat runs, not every such curve was filed as active; the % refers to the signal ratio; note: % is set by controls: 0 for no effect and ±100 for the full control effect). Summed up: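 PR-UAS-bla HEK293T cells with beta-lactamase reporter under UAS control, in 2% charcoal-stripped FBS, treated with compounds plus 1 nM promegestone (R5020, final) for 16 hr at 37C. Read-out: FRET beta-lactamase substrate fluorescence after 2 hr at room temperature.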

The nature of assay [4]: qHTS assay to identify small molecule antagonists of the progesterone receptor (PR) signaling pathway - cell viability counter screen (AID 1346798). Note: series mostly up to about 92 µM; % is set by controls: 0 for no effect and ±100 for the full control effect; nearly all actives have a fitted effect of over 50% in size. Summed up:
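PR-UAS-bla HEK293T cells, 3,000/well in 2% charcoal-stripped FBS medium, dosed with compounds plus R5020 agonist and incubated 16 h at 37C. Viability then measured in the same wells by CellTiter-Glo luminescence after 30 min at RT.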

Assay [5] is described as follows: qHTS assay to identify small molecule agonists of the progesterone receptor (PR) signaling pathway - cell viability counter screen (AID 1346799; calls by dose curve; note: % is set by controls: 0 for no effect and ±100 for the full control effect; nearly all actives have a fitted effect of over 45% in size). In outline: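 Counter screen in the PR-UAS-bla HEK293T wells (2% charcoal-stripped FBS, 16 h compound exposure at 37 C) after the bla read. CellTiter-Glo added, 30 min at room temperature, luminescence read as cell viability.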

The nature of assay [6]: qHTS assay to identify small molecule antagonists of the TGF-beta/Smad signaling pathway - cell viability counter screen (AID 1346824). Note: % is set by controls: 0 for no effect and ±100 for the full control effect; nearly all actives have a fitted effect of over 50% in size. In outline:
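SBE-bla HEK 293T cells, incubated overnight, then compound plus 0.25 ng/mL TGF-beta1 (stock added) for 5 hr at 37 C. Viability was read in the same wells by CellTiter-Glo luminescence after 30 min at room temperature.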

Assay [7] in a line: qHTS assay to identify small molecule agonists of the TGF-beta/Smad signaling pathway - cell viability counter screen (AID 1346829). Note: top concentration of the series differs between compounds; % is set by controls: 0 for no effect and ±100 for the full control effect; nearly all actives have a fitted effect of over 45% in size. Summed up:
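After overnight seating at 37 C and 5% CO2, reporter cells got compounds for 5 hr and FRET substrate for 2 hr; cell viability then came from CellTiter-Glo luminescence.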

Assay [8] concerns the target Thyrotropin-releasing hormone receptor (Homo sapiens) (UniProt P34981). Nature of the assay: qHTS assay to identify small molecule antagonists of the thyrotropin-releasing hormone receptor (TRHR) signaling pathway (AID 1346877; active = well fitted inhibition curve with a large enough effect in the repeat runs, not every such curve was filed as active; note: series mostly up to about 51 µM; % is set by controls: 0 for no effect and ±100 for the full control effect). In outline:
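Antagonism is measured as suppression of the calcium response to 1 nM TRH in TRHR-HEK293 cells that have been dye-loaded for 2 h at 37 °C after overnight plating. Each compound is tested at 15 concentrations in triplicate.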

Assay [9] can be described thus: Human pregnane X receptor (PXR) small molecule agonists, qHTS cell viability counter screen (AID 1346977). Note: % is set by controls: 0 for no effect and ±100 for the full control effect; nearly all actives have a fitted effect of over 50% in size. In outline: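 PXR-Luc HepG2 cells (2,000/well, 5% charcoal-stripped FBS) preincubated 5 hr, then exposed to compounds 24 hr at 37 C. Viability read in the same wells by CellTiter-Fluor fluorescence, reagent added at 23 hr, 1 hr incubation.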
Assay [10] is described as follows: Caspase-3/7 induction in HepG2 cells by small molecules, qHTS assay (AID 1346978). Note: % is set by controls: 0 for no effect and ±100 for the full control effect; nearly all actives have a fitted effect of over 15% in size. In outline:
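Wild-type HepG2 cells, 2,000/well, settled 5 hr at 37 C and 5% CO2, then compound-treated for 17 hr; caspase-3/7 activity read by luminescent Caspase-Glo 3/7 after 30 min at room temperature.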

The nature of assay [11]: Caspase-3/7 induction in CHO-K1 cells by small molecules, qHTS cell viability counter screen (AID 1346979). Note: % is set by controls: 0 for no effect and ±100 for the full control effect; nearly all actives have a fitted effect of over 35% in size. Summed up: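 Wild-type CHO-K1 cells (1,500/well) treated with compound after 5 h plating; after 16 h at 37C, viability read as CellTiter-Fluor fluorescence following 1 h reagent incubation, in the same wells as the caspase read.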
The nature of assay [12]: Caspase-3/7 induction in CHO-K1 cells by small molecules, qHTS assay (AID 1346980). Note: % is set by controls: 0 for no effect and ±100 for the full control effect; nearly all actives have a fitted effect of over 15% in size. In outline: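 Wild-type CHO-K1 cells exposed to compounds for 17hr at 37 C, 5% CO2. Caspase-3/7 activity then measured by Caspase-Glo 3/7 luminescence after 30min at room temperature.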
Assay [13] in a line: Caspase-3/7 induction in HepG2 cells by small molecules, qHTS cell viability counter screen (AID 1346981). Note: series mostly up to about 92 µM; % is set by controls: 0 for no effect and ±100 for the full control effect; nearly all actives have a fitted effect of over 30% in size. In outline: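 Cell viability is measured as a cytotoxicity counter screen alongside the Caspase-Glo 3/7 readout in identical wells. Wild-type HepG2 cells are treated with test compounds for 16 hr at 37 C before CellTiter-Fluor addition and a 1-hr incubation.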
The target of assay [14] is Nuclear receptor subfamily 1 group I member 2 (Homo sapiens) (UniProt O75469). Nature of the assay: Human pregnane X receptor (PXR) small molecule agonists, qHTS assay (AID 1346982). Note: nearly all actives have a fitted effect of over 35% in size. Note: potency is the fitted concentration of half-maximal effect. In outline: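 Cells: HepG2 stably carrying PXR-Luc. Medium held 5% charcoal-stripped FBS. Compounds in DMSO added after 5 hr plating, incubated 24 hr, then luminescence quantified with ONE-Glo.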
Nuclear receptor subfamily 1 group I member 2 (Homo sapiens), sequence (O75469 whole entry, looked up): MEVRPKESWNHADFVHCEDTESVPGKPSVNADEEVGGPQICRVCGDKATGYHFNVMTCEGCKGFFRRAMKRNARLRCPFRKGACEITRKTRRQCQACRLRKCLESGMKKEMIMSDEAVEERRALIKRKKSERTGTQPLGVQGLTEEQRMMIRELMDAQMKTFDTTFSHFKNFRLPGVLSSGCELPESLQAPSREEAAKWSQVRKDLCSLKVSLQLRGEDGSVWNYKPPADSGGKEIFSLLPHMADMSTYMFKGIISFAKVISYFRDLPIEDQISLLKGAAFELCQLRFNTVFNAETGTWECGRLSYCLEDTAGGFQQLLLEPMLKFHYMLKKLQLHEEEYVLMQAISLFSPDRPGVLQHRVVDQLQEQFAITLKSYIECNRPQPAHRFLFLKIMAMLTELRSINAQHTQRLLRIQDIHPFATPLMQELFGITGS

Assay [15] deals with Nuclear receptor subfamily 1 group I member 2 (Rattus norvegicus) (UniProt Q9R1A7). Nature of the assay: Rat pregnane X receptor (rPXR) activation by small molecules, qHTS assay (AID 1346983). Note: % is set by controls: 0 for no effect and ±100 for the full control effect; nearly all actives have a fitted effect of over 20% in size. To be noted: rPXR luciferase reporter cells, One-Glo luminescence, 24 h; max activation: stronger effect = higher value. In outline:
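Cell-based rPXR activation assay: rPXR cells, 2,000 per well, rested 5hr at 37 C, then exposed to compounds in DMSO for 24 hr at 37 C. Luciferase activity read by One-Glo luminescence after 30 min at room temperature.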

Assay [16] deals with Nuclear receptor subfamily 1 group I member 2 (Homo sapiens) (UniProt O75469). The assay is described as follows: Human pregnane X receptor (PXR) activation by small molecules, qHTS assay (AID 1346985). Note: potency is the fitted concentration of half-maximal effect; nearly all actives have a fitted effect of over 40% in size. Summed up: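 DPX-2 cells (HepG2 co-transfected with a PXR response element and a CYP3A4-promoter luciferase construct) were seeded at 2,000 per well, rested 5 hr at 37C, then exposed to DMSO-dissolved compounds for 24 hr. Activation was read as luciferase luminescence.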

Assay [17] deals with Acetylcholinesterase (Homo sapiens) (UniProt P22303). The assay is described as follows: Acetylcholinesterase (AChE) small molecule antagonists: colormetric cell-based qHTS assay (AID 1347395; calls by dose curve; note: % is set by controls: 0 for no effect and ±100 for the full control effect; nearly all actives have a fitted effect of over 30% in size). Summed up: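 SH-SY5Y cells attached overnight, exposed to compound 30 min at 37 C, then given DTNB/acetylthiocholine; after 90 min at 37 C, colorimetric thiocholine read gives cellular AChE activity.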
Acetylcholinesterase (Homo sapiens), sequence (P22303 whole entry, looked up): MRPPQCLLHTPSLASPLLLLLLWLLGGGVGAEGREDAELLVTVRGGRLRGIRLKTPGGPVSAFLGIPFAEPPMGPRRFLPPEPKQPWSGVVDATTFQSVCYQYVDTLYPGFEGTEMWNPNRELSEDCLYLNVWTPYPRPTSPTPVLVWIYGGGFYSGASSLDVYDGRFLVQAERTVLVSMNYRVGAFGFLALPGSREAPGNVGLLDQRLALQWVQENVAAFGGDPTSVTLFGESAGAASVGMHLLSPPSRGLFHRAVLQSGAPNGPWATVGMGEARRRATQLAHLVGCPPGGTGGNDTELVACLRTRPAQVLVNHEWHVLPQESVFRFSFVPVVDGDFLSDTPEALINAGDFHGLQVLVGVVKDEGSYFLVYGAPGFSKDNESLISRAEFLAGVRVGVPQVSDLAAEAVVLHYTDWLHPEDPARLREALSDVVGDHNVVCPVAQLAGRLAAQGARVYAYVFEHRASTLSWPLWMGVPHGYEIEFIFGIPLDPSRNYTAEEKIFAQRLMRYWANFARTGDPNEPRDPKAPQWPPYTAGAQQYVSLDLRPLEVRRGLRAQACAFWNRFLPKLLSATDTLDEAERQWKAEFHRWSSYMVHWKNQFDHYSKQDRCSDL

A short description of assay [18]: qHTS assay to identify small molecule agonists of the TGF-beta/Smad signaling pathway (AID 1346859; active = well fitted activation curve with a large enough effect in the signal ratio in the repeat runs, not every such curve was filed as active; the % refers to the signal ratio; note: series mostly up to about 77 µM; % is set by controls: 0 for no effect and ±100 for the full control effect). In outline:
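SBE-bla HEK293T cells plated overnight, then compound exposure for 5 h at 37 C. Beta-lactamase reporter read with LiveBLAzer B/G FRET substrate after 2 h at room temperature, fluorescence at 405 nm excitation, 460/530 nm emission.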

In assay [19] the target is Thyrotropin-releasing hormone receptor (Homo sapiens) (UniProt P34981). Nature of the assay: qHTS assay to identify small molecule agonists of the thyrotropin-releasing hormone receptor (TRHR) signaling pathway (AID 1346891; calls by dose curve; note: series mostly up to about 58 µM; % is set by controls: 0 for no effect and ±100 for the full control effect). In outline:
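HEK293 cells expressing TRHR plated 18 h at 37 C/5% CO2, calcium dye-loaded 2 h at 37 C, then compound added (agonist mode); kinetic calcium fluorescence read 3 min at 1 s intervals; 15 concentrations in triplicate.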

Thyrotropin-releasing hormone receptor (Homo sapiens), sequence (P34981 whole entry, looked up): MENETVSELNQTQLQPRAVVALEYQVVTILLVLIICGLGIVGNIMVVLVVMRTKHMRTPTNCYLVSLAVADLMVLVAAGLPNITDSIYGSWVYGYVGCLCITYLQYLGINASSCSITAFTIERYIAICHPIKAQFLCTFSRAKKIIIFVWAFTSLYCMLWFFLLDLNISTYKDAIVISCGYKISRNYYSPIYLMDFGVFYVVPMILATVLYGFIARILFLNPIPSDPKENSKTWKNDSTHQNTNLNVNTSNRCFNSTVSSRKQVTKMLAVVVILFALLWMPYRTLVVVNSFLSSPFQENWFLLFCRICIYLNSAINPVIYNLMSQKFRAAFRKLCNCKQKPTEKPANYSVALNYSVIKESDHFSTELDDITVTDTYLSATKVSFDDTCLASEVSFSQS
Nuclear receptor subfamily 1 group I member 2 (Rattus norvegicus), sequence (Q9R1A7 whole entry, looked up): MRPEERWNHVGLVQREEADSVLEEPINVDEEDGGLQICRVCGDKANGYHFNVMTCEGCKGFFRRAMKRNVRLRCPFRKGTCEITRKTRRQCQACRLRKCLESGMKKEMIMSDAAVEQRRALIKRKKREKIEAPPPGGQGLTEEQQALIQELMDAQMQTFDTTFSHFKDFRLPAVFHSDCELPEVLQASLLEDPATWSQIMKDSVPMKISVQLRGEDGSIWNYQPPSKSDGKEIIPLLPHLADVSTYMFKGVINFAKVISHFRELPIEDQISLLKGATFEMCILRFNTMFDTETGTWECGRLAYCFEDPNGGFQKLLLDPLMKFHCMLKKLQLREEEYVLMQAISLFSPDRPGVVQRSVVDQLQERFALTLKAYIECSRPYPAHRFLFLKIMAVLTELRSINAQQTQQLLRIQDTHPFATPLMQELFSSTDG

As to `CC(C)(C)OC(=O)c1ncn2c1[C@@H]1CCCN1C(=O)c1c(Br)cccc1-2`, the Potency result in [1], in [2], in assay [3], in [4], in [5] and in assay [6] was “inactive” throughout. The Potency entry in [9], in assay [10], in [11], in assay [12], in assay [13] and in [17] was “inactive” each time. Moreover, the compound was called inactive in assay [7] and in assay [8]. In addition, the Potency was 13.3 µM (active) in assay [14] and 15.8 µM (active) in [16]. Besides, in [15], the max activation was -1.76%.

For `O=C(Cc1ccccc1)OCc1ccccc1`, the Potency result in assay [1], in [2], in [3], in assay [4], in assay [5] and in assay [6] was “inactive” throughout. Also, the Potency result in [9], in assay [10], in assay [11], in [12], in [13] and in assay [17] was “inactive” in each case. For the same compound, the compound was classed as inactive in assay [18].

As to `COP(=S)(OC)Oc1ccc(S(N)(=O)=O)cc1`, the Potency entry in [1], in assay [2], in [3], in assay [4], in assay [5] and in assay [6] was “inactive” each time. Also, the Potency entry in [9], in assay [10], in [11], in assay [12], in assay [13] and in assay [14] was “inactive” in each case. Further, in [17], the Potency entry is “inactive”. Further, the compound was called inactive in assay [18] and in [8].

Regarding `CC(C(O)c1ccccc1)N(C)C/C=C/c1ccccc1` (stereo not drawn), the Potency result in [1], in [2], in assay [3], in assay [4], in assay [5] and in assay [6] was “inactive” each time. Besides, the Potency result in [10], in assay [11], in assay [12], in assay [13] and in assay [17] was “inactive” in each case. The result in [18] was inactive.

In the case of `CCOP(=O)(OCC)OP(=O)(OCC)OCC`, the Potency result in assay [1], in assay [2], in assay [3], in assay [4], in assay [5] and in assay [6] was “inactive” each time. For the same compound, the Potency result in assay [9], in assay [10], in assay [11], in assay [13] and in assay [17] was “inactive” each time. The outcome in assay [18], in [8] and in assay [19] was inactive.

`CCOC(=O)C(c1c(O)c2ccccc2oc1=O)c1c(O)c2ccccc2oc1=O`: the Potency entry in assay [1], in [2], in assay [3], in assay [4], in [6] and in assay [9] was “inactive” in each case. In addition, the Potency entry in assay [10], in [11], in assay [12], in [13] and in assay [17] was “inactive” each time. For the same compound, the result in [7], in [18], in assay [8] and in [19] was inactive.

As to `O=[N+]([O-])c1ccc(CBr)cc1`, the Potency result in assay [1], in [2], in [3], in assay [4], in assay [6] and in [9] was “inactive” each time. The Potency entry in assay [10], in assay [11], in [12], in assay [13], in assay [14] and in [17] was “inactive” throughout. Moreover, the compound was classed as inactive in assay [7], in assay [18], in assay [8] and in assay [19].

As to `CC(C)NCC(O)c1ccc(N)c(C#N)c1` (stereo not drawn), the Potency entry in assay [1], in assay [2], in assay [3], in assay [5], in [6] and in [9] was “inactive” each time. Also, the Potency result in [10], in assay [11], in assay [12], in assay [13] and in assay [17] was “inactive” each time. Moreover, the result in [7] and in assay [18] was inactive.

Consider `COC(=O)c1ccccc1S(=O)(=O)NC(=O)N(C)c1nc(C)nc(OC)n1`, for which the Potency result in assay [1], in assay [2], in assay [3], in assay [4], in assay [5] and in [6] was “inactive” in each case. Also, the Potency result in assay [9], in assay [10], in assay [11], in [13] and in assay [17] was “inactive” in each case. The outcome in assay [18], in assay [8] and in assay [19] was inactive.

For the compound `Cc1ncc(CNC(=O)N(CCCl)N=O)c(N)n1`, the Potency entry in [1], in assay [2], in assay [3], in assay [5], in assay [6] and in assay [9] was “inactive” each time. The Potency entry in assay [10], in [11], in [13] and in [17] was “inactive” each time. Besides, the call in assay [7], in assay [18], in [8] and in [19] was inactive.
